Consider twelve compounds from PubChem BioAssay (NCI).

Values joined by “and” are separate entries in the source; they are usually repeats but may differ in a detail not shown here. Identical values can stand only once. Compounds without any hit were thinned out: in the full panel of roughly 83,000, 20% have a hit.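 Results are percent growth after 48 hours of single-concentration exposure. 100 means growth as in untreated cells, lower positive values show inhibition; negative values down to -100 show cell death.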 Values without a mark were called inactive. Active and inactive are the calls of the source. The calls were made as follows: active = growth percent below 10; inactive = the rest.

Test systems include NCI-H23 lung; NCI-H226 lung; NCI-H322M lung; HOP-62 NSCLC; NCI-H460 lung; HOP-92 NSCLC; NCI-H522 lung; A549/ATCC NSCLC; 786-0 renal; COLO 205 colon.
Holding throughout (experiment): NCI-60 one-dose screen, 48 h (100 = growth as untreated, 0 = no growth, -100 = all killed)
What all share (settings): 10 µM unless noted

Turning to `COc1ccc(-c2cc(-c3cccnc3)nc3sc4c(Cl)nnnc4c23)cc1OC`, the growth with NCI-H23 lung was 91.3%; in the assay with NCI-H226 lung, 84.4%; in the assay on NCI-H322M lung, 95.3%; with HOP-62 NSCLC, 98.4%; with NCI-H460 lung, 102%; with HOP-92 NSCLC, 106%. The growth is 47.4% in the assay with NCI-H522 lung, 93.6% in the assay with A549/ATCC NSCLC, 109% in the assay on 786-0 renal and 42% in the assay on COLO 205 colon.
In the case of `COCCn1cc(-c2csc(-c3cn(C)c4ccc(F)cc34)n2)c2cccnc21`, the growth in the assay with NCI-H23 lung is 76.3%; with NCI-H226 lung it was 83%; in the assay with NCI-H322M lung, 75.7%; with HOP-62 NSCLC it was 93.2%; in the assay on NCI-H460 lung it was 51.6%; in the assay on HOP-92 NSCLC it was 64.7%. Besides, the growth was 30.8% in the assay on NCI-H522 lung, 60.6% in the assay on A549/ATCC NSCLC, 62% in the assay on 786-0 renal and 61.6% in the assay on COLO 205 colon.
With `COc1cc(C(=O)c2ccccc2C(=O)O)c(OC)c2c1CCCC2`, the growth in the assay on NCI-H23 lung is 98.2% and 94.4%; in the assay with NCI-H226 lung, 108%; in the assay on NCI-H322M lung it was 108% and 101%; in the assay with HOP-62 NSCLC it was 106%; in the assay with NCI-H460 lung, 103% and 107%; with HOP-92 NSCLC, 95.8%. For the same compound, the growth in the assay with NCI-H522 lung is 106% and 145%; with A549/ATCC NSCLC it was 97.5% and 101%; with 786-0 renal, 94.2% and 97.6%; in the assay with COLO 205 colon it was 114% and 108%.
Take `CN(C)C(=O)c1cc2cnc(Nc3ccc(-c4csc5c(=S)cc(N6CCOCC6)oc45)cc3)nc2n1C1CCCC1`: the growth is 7.49% (active) with NCI-H23 lung; 15.8% in the assay with NCI-H226 lung; 18.4% in the assay on NCI-H322M lung; 6.1% (active) with HOP-62 NSCLC; 3.26% (active) with NCI-H460 lung; -5.69% (active) with HOP-92 NSCLC. Besides, the growth is 4.24% (active) with NCI-H522 lung, 5.94% (active) in the assay on A549/ATCC NSCLC, 9.52% (active) with 786-0 renal and -33.9% (active) with COLO 205 colon.
Turning to `O=c1cc(N/N=C/c2ccc(F)cc2)c2cc(Cl)ccc2[nH]1`, the growth in the assay with NCI-H23 lung is 85.3%; in the assay on NCI-H226 lung, 76.1%; with NCI-H322M lung it was 95.2%; in the assay with HOP-62 NSCLC it was 95%; in the assay on NCI-H460 lung, 102%; in the assay with HOP-92 NSCLC, -48.3% (active). Besides, the growth with NCI-H522 lung is 72.8%; in the assay with A549/ATCC NSCLC, 89.3%; with 786-0 renal it was 89.5%; in the assay with COLO 205 colon, 96.2%.
As to `COc1ccc(-c2ccccc2)cc1-c1c(Nc2cc(Cl)cc(Cl)c2O)c(=O)c1=O`, the growth in the assay on NCI-H23 lung was 2.65% (active); with NCI-H226 lung, 19.3%; with NCI-H322M lung it was 11.3%; in the assay with HOP-62 NSCLC, 2.04% (active); with NCI-H460 lung it was 7.61% (active); in the assay with HOP-92 NSCLC it was -24.5% (active). The growth in the assay with NCI-H522 lung was -19.6% (active); in the assay with A549/ATCC NSCLC it was 8.72% (active); in the assay with 786-0 renal it was 17.3%; in the assay with COLO 205 colon, 48.1%.
As for `COc1ccc(C/C(C)=C(/c2ccc(OCCN3CCCC3)cc2)c2ccc(OC(=O)NCc3ccccc3)cc2)cc1`, the growth in the assay with NCI-H23 lung is 93.6%; with NCI-H226 lung it was 102%; in the assay with NCI-H322M lung, 92%; with HOP-62 NSCLC, 91.9%; with NCI-H460 lung it was 63.8%; in the assay with HOP-92 NSCLC, 66.2%. In addition, the growth is 92.6% with NCI-H522 lung, 72.3% with A549/ATCC NSCLC, 69.8% in the assay with 786-0 renal and 77% with COLO 205 colon.
For the compound `CSc1nnc(-c2cc3c([nH]c4ccccc43)c(-c3cccc(O)c3)n2)n1-c1ccc(C)cc1`, the growth is 70.9% with NCI-H23 lung; 57.6% in the assay on NCI-H226 lung; 70.3% with NCI-H322M lung; 44.9% in the assay on HOP-62 NSCLC; 11.4% in the assay on NCI-H460 lung; 21.3% in the assay with HOP-92 NSCLC. Besides, the growth is -2.1% (active) in the assay with NCI-H522 lung, 29.4% in the assay with A549/ATCC NSCLC, 37.8% with 786-0 renal and 76.5% in the assay with COLO 205 colon.
With `COC(=O)c1nc(-c2ccccc2)oc1S(=O)(=O)N(C)CCO`, the growth is 90.9% in the assay with NCI-H23 lung; 90.8% in the assay with NCI-H226 lung; 94.6% in the assay on NCI-H322M lung; 103% in the assay with HOP-62 NSCLC; 105% in the assay on NCI-H460 lung; 41.7% with HOP-92 NSCLC. In addition, the growth in the assay on NCI-H522 lung is 32.7%; in the assay on A549/ATCC NSCLC, 91.2%; in the assay with 786-0 renal it was 57.9%; in the assay on COLO 205 colon it was 48%.
Turning to `CCCN1C(=O)/C(=c2\sc3n(c2=O)C2C(NN=3)N(CC)C(=O)N2CC)c2ccccc21` (stereo not given), the growth in the assay with NCI-H23 lung is 37.8%; in the assay with NCI-H226 lung, 57.1%; in the assay with NCI-H322M lung, 53.1%; with HOP-62 NSCLC, 45.8%; in the assay with NCI-H460 lung it was 5.57% (active); in the assay on HOP-92 NSCLC it was 67.7%. Also, the growth was 1.15% (active) in the assay with NCI-H522 lung, 26.2% in the assay on A549/ATCC NSCLC, 36.5% with 786-0 renal and 17.5% in the assay with COLO 205 colon.
Take `Cc1ccc(Cc2cnc(NC(=O)c3cc(C)oc3C)s2)cc1`: the growth is 76.1% in the assay with NCI-H23 lung; 90.4% with NCI-H226 lung; 70.8% in the assay with NCI-H322M lung; 86% in the assay with HOP-62 NSCLC; 31.3% in the assay with NCI-H460 lung; 79.1% with HOP-92 NSCLC. Moreover, the growth in the assay with NCI-H522 lung is 57.3%; in the assay on A549/ATCC NSCLC it was 55%; with 786-0 renal, 76.8%; in the assay on COLO 205 colon, 115%.
Regarding `O=C(CCN1CCOCC1)Nc1cccc(-n2cc(-c3ccncc3)c(-c3ccc(Cl)c(O)c3)n2)c1`, the growth in the assay on NCI-H23 lung was 51.7%; in the assay on NCI-H226 lung, 71%; with NCI-H322M lung it was 60.4%; with HOP-62 NSCLC, 28%; in the assay with NCI-H460 lung it was 17.8%; with HOP-92 NSCLC, 23.7%. Also, the growth in the assay with NCI-H522 lung is 5.83% (active); in the assay with A549/ATCC NSCLC, 35.8%; with 786-0 renal, 11.7%; with COLO 205 colon, 0.424% (active).
